eIF4H FP inh: human eIF4H binding inhibitors, primary screen, translation initiation inhibitor project, biochemical, uHTS, fluorescence polarization; inhibition, % at 35 µM; 0.94% of 290,000 active; eIF4H fluorescence polarization binding assay;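 further: calls also rest on retests at 20 µM and on dose response follow-up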
eIF4E 4G PPI: eIF4E–eIF4G protein interaction inhibitors, primary screen, biochemical, uHTS, TR-FRET, eIF4GI fragment | TR-FRET eIF4E-eIF4GI(517-606) binding, 2 h | 0.37% of 220,000 active | inhibition, % at 21.7 µM | Eukaryotic translation initiation factor 4E (Mus musculus) + Eukaryotic translation …;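 active means inhibition above about 30%, limit read from the data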
MLLE-PAM2 inh: inhibitors of PABP1 MLLE–PAM2 peptide binding, primary screen, biochemical, fluorescence polarization, FITC-PAM2, GST-MLLE | inhibition, % at 20 µM | 0.36% of 360,000 active | AID 588489, 2011; in the data active means inhibition above about 35%, passing the limit was not always enough
PABP FP inh: PABP poly(A) RNA binding inhibitors, primary screen, biochemical, fluorescence polarization, uHTS; AID 2014, 2009; inhibition, % at 35 µM; Polyadenylate-binding protein 1 (Homo sapiens), P11940; 1% of 290,000 active;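 further: calls also rest on retests at 20 µM and on dose response follow-up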
PERK inhibitor: block of dimerizer-induced PERK translation repression, primary screen, PERK inhibitor project, CHO PERK-DD cells, SEAP luminescence, HTS | CHO PERK-DD fusion, SEAP luminescence translation reporter | AID 1416, 2008 | Eukaryotic translation initiation factor 2-alpha kinase 3 (Homo sapiens), Q9NZJ5 | 0.17% of 220,000 active | inhibition, % at 5.6 µM;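 active means inhibition above the mean inhibition of all tested compounds plus 3 SD, set separately per screening campaign, cut at about 2.9% in these data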;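 further: PERK kinase domain activated by AP20187 dimerizer at 100 nM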
Large screens that a line does not name were inactive; [ ] = another dose, or the depositor's remark. Only some compounds are listed: those with a hit (about 1.6% of all), similar ones and a draw of the others. Unless noted, how the calls were made is not given here.

CCN(C(=O)COC(=O)CNC(=O)C1CCCCC1)c1ccccc1	none (no result: eIF4H FP inh, eIF4E 4G PPI, PABP FP inh, PERK inhibitor)
COC(=O)CNC(c1ccccc1Cl)c1cc(Br)ccc1NS(=O)(=O)c1ccc(C)cc1 (stereo not drawn)	eIF4H FP inh active
O=[N+]([O-])c1ccc(C2=NCCO2)cc1	none
CCOC1=C2CN(S(=O)(=O)c3ccc(C)cc3)[C@@H](c3ccccc3)C[C@H]2[C@H]2C(=O)N(c3ccccc3)C(=O)[C@H]2C1	MLLE-PAM2 inh 49 (no result: eIF4H FP inh, eIF4E 4G PPI, PABP FP inh, PERK inhibitor)
COCC(=O)N1C[C@H]2CON(C)[C@H]2C[C@H]1c1cccc(-c2ccccc2)c1	none (no result: eIF4H FP inh, eIF4E 4G PPI, PABP FP inh, PERK inhibitor)
CN1CCC(N(C)C(=O)c2sc3cc(F)ccc3c2Cl)CC1	none
Cc1cc(=O)oc2cc(OCc3ccc(C(=O)OCC(=O)NC4CCS(=O)(=O)C4)cc3)ccc12 (stereo not drawn)	eIF4H FP inh 99, PABP FP inh 55
CCOC(=O)CCCCCC(=O)Nc1ccc2c(c1)C(=O)N([C@@H](C)CO)C[C@H](C)[C@H](CN(C)C(=O)Nc1ccc(F)cc1)OCCCC[C@H](C)O2	none (no result: eIF4H FP inh, eIF4E 4G PPI, PABP FP inh, PERK inhibitor)
COc1ccc(N2CCN(CCC(O)c3ccc4ccccc4c3)CC2)cc1 (stereo not drawn)	none (no result: eIF4E 4G PPI, PERK inhibitor)
O=C(NC1CCCCC1)C(c1ccncc1)N(C(=O)c1csnn1)c1ccc(F)cc1 (stereo not drawn)	none (no result: eIF4E 4G PPI, PERK inhibitor)
Cc1ccc(-c2nc(N)sc2CC(=O)OCC(=O)NCCC(C)C)cc1	eIF4H FP inh 119
O=C(CSc1n[nH]c(-c2ccco2)n1)Nc1ccc(F)cc1	none (no result: eIF4E 4G PPI, PERK inhibitor)
O=C(O)c1ccccc1SCc1cn2cc(Cl)ccc2n1	none
FC(F)(F)c1cccc(NC(=S)NNC(=S)NCc2ccccc2)c1	MLLE-PAM2 inh 41
Oc1ccc(N=Cc2ccc(O)c(O)c2)cc1	eIF4H FP inh 106, PABP FP inh 56
O=C(NC1=NCCS1)c1cccs1	MLLE-PAM2 inh 44
Cc1cccc(C)c1NC(=O)CN1C(=O)S/C(=C\c2cccn2-c2cccc(C(=O)O)c2)C1=O	eIF4H FP inh 80, PABP FP inh 36
CC1CCCCN1C(=O)Cn1c(=O)n(-c2ccc(F)cc2)c(=O)c2sccc21 (stereo not drawn)	eIF4E 4G PPI 75
Cc1cc2cc(CNC(=O)c3ccc(C)c([N+](=O)[O-])c3)ccc2[nH]1	MLLE-PAM2 inh 43
O=C(NC1CCCCCCC1)c1ccc2c(c1)OCO2	eIF4E 4G PPI 32
CCOC1=C2CN(S(=O)(=O)c3ccc(C)cc3)[C@H](c3cccc(Cl)c3)C[C@H]2[C@H]2C(=O)N(c3ccccc3)C(=O)[C@H]2C1	none (no result: eIF4H FP inh, eIF4E 4G PPI, PABP FP inh, PERK inhibitor)
CC1(C)c2cc(Cl)ccc2-n2c1cc(O)c(-c1ccccc1)c2=O	eIF4E 4G PPI 70
O=C1NC(=S)CN1c1ccccc1	MLLE-PAM2 inh 57
O=c1ccc(-c2ccccc2)n[nH]1	PERK inhibitor 3.0
O=C(NCc1ccccc1)c1cc(C2COCCN2C(=O)OCCF)on1 (stereo not drawn)	none (no result: eIF4H FP inh, eIF4E 4G PPI, PABP FP inh, PERK inhibitor)
Cc1cc(=O)oc2cc(OCc3ccc(C(=O)OCC(=O)N(C)C4CCS(=O)(=O)C4)cc3)ccc12 (stereo not drawn)	none
O=C1C=CC(c2ccccc2)(c2ccccc2)CC1	none (no result: eIF4H FP inh, eIF4E 4G PPI, PABP FP inh, PERK inhibitor)
COc1ccc(CN=C(N)N=C(N)N)cc1Cl	none
O=C(NCCCN1CCCCC1)C1CCN(c2ncnc3c2nc2n3CCCCC2)CC1	none (no result: eIF4E 4G PPI, PERK inhibitor)
N#CC1=C(N)N=C(SCc2cccc3ccccc23)C(C(N)=O)C12CCCCC2 (stereo not drawn)	MLLE-PAM2 inh 40
COc1ccccc1CNC(=O)CN1C(=O)NC(Cc2ccccc2)(c2ccccc2)C1=O (stereo not drawn)	none (no result: eIF4H FP inh, eIF4E 4G PPI, PABP FP inh, PERK inhibitor)
O=[N+]([O-])c1cc(S(=O)(=O)N2CCOCC2)ccc1OCc1ccccc1C(F)(F)F	none (no result: eIF4H FP inh, eIF4E 4G PPI, PABP FP inh, PERK inhibitor)
N#CC1=C(N)C2=C(N3CCCCC3)CCCC2C1(C#N)C#N (stereo not drawn)	eIF4H FP inh 110, MLLE-PAM2 inh 39, PABP FP inh 112
COC(=O)c1c(C)[nH]c(C(=O)N2CCN(c3ccc(OC)cc3)CC2)c1C	eIF4H FP inh inconclusive, PABP FP inh 62 (no result: MLLE-PAM2 inh)
CC(=O)C(C(C)=O)C1(O)C(=O)c2ccccc2C1=O	PERK inhibitor 3.0
Cc1ccc(C)n1-c1ccc(N2CCOCC2)nc1	eIF4H FP inh 71, PABP FP inh 66
COc1cc(CNC[C@H]2O[C@@H](n3cnc(C(N)=O)n3)[C@H](O)[C@@H]2O)ccc1OCc1cccc(Cl)c1	none (no result: eIF4H FP inh, eIF4E 4G PPI, PABP FP inh, PERK inhibitor)
O=C(NNC(=O)c1cncc(Br)c1)c1ccncc1	none (no result: eIF4H FP inh, eIF4E 4G PPI, PABP FP inh, PERK inhibitor)
S=c1nc(-c2ccccc2)oc2c1CCCC2	none
CC1CCN(c2ccc3c(c2)S(=O)(=O)c2cccc(C(=O)NC4CC4)c2C3=O)CC1	none (no result: eIF4H FP inh, eIF4E 4G PPI, PABP FP inh, PERK inhibitor)
COc1ccc(-c2cc(C(=O)N3CCCCCC3)c3ccccc3n2)c(OC)c1	eIF4H FP inh 84, PABP FP inh 48 (no result: eIF4E 4G PPI, PERK inhibitor)
O=C(O)c1cccc(-c2ccc(/C=c3/sc4nc5ccccc5n4c3=O)o2)c1	eIF4E 4G PPI 39
Oc1ccc(/C=N/N=C/c2ccc(O)c(O)c2)cc1O	none (no result: eIF4E 4G PPI, PERK inhibitor)
CC(C)n1nc(C(=O)Oc2cc(Cl)ccc2Cl)c2ccccc2c1=O	none
COC(=O)c1ccccc1NC(=O)Cc1nc(-c2ccccc2)sc1-c1ccc(C)cc1	eIF4H FP inh active, PABP FP inh 70
O=C(Nc1ccc(S(=O)(=O)Nc2nccs2)cc1)c1ccc(=O)[nH]c1	PABP FP inh 28
O=C(COC(=O)CCCOc1ccc(Cl)cc1Cl)Nc1cccc(Cl)c1	none
C[C@@H]1CN(S(=O)(=O)C(C)(C)C)[C@H](CCO)/C1=C\c1ccccc1	none (no result: eIF4H FP inh, eIF4E 4G PPI, PABP FP inh, PERK inhibitor)
CCCCc1c(O)nc(SCC(=O)O)[nH]c1=O	none
Cc1cc(C)n(NC(=S)NC2CCCCC2)c(=O)c1C#N	MLLE-PAM2 inh 45
Cc1oc2ccc(O)cc2c1C(=O)c1ccc([N+](=O)[O-])cc1	eIF4H FP inh active, PABP FP inh 66
CCOc1cc(CNc2ccc(N3CCCC3)cc2)cc(Cl)c1OC	eIF4E 4G PPI 35[fluorescence artefact?]
O=C(Nc1ccc2oc(-c3ccccc3F)nc2c1)c1ncn[nH]1	none
CC(C)NC(=O)C1CCN(Cc2cccc(Oc3ccccc3)c2)CC1	eIF4H FP inh 90, PABP FP inh 69 (no result: eIF4E 4G PPI, PERK inhibitor)
CC(C)CCn1c(SCC(=O)NC2CC2)nc2cc(Cl)ccc2c1=O	none (no result: eIF4H FP inh, eIF4E 4G PPI, PABP FP inh, PERK inhibitor)
C=CCNc1ncnc2c1ncn2[C@H]1CN(CCOC)C[C@@H](CO)O1	none (no result: eIF4H FP inh, eIF4E 4G PPI, PABP FP inh, PERK inhibitor)
CN1CCN(C2=CC(=O)OC23CCCCC3)CC1	eIF4E 4G PPI 84
Cc1ccc(C(=O)Nc2ccccc2N2CCCC2)s1	none (no result: eIF4H FP inh, eIF4E 4G PPI, PABP FP inh, PERK inhibitor)
COc1ccc(CN=C2NC(=O)CC(C(=O)Nc3ccc(F)cc3)S2)cc1 (stereo not drawn)	eIF4E 4G PPI 36
COc1cccc(CN2CCC(C(=O)N3CCN(c4ccccc4F)CC3)CC2)c1	eIF4H FP inh 61
Cc1c(O)cc2n(c1=O)-c1ccc(Cl)cc1C2(C)C	none

From PubChem BioAssay
